Assay outcomes (PubChem BioAssay)
Mito fusion act: qHTS Assay for Small Molecule Inhibitors of Mitochondrial Division or Activators of Mitochondrial Fusion; 320,000 compounds, 0.23% hits; S. cerevisiae fusion-defective mutant growth rescue, CellTiterGlo 48 h; Potency, µM (titrated, usually from 46.1 µM), for inactives: at the highest dose growth rescue (activation), most hits filed as activators; further: % of control where 0% means no effect; nearly all actives have a fitted effect of over 45% in size
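Read-out: ATP-based luminescence (CellTiterGlo, 10 min ambient) reporting growth of fusion-defective ts yeast after 48 hours at 37C on glycerol/ethanol YPEG medium in the presence of compound.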
aSyn yeast inh: qHTS of alpha-syn Inhibitors. Yeast expressing alpha-synuclein, growth rescue, BacTiter-Glo, 24 h. Potency, µM (top dose mostly 46.1 µM), for the others: at the top dose growth rescue (activation), most hits filed as activators. 370,000 compounds, 0.14% hits; further: % of control where 0% means no effect; nearly all actives have a fitted effect of over 65% in size
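Galactose-induced alpha-syn yeast (OD600=0.02, raffinose-pregrown) + pinned cpd, 24 hr, 30 deg C; growth by BacTiter-Glo luminescence. Growth restoration scores as activation.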
Abeta rescue: qHTS for compounds that reverse cellular toxicity of Amyloid beta (A-beta) peptide in yeast: Primary Screen | Potency, µM (series often up to 46.1 µM), hits mostly activators | AID 1347071, 2019 | 410,000 compounds, 0.063% hits | yeast expressing A-beta42, growth rescue, OD600, 48 h; response scale: 0% DMSO, 100% iron-clioquinol control; further: nearly all actives have a fitted effect of over 55% in size
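Growth rescue measured by 600 nm absorbance after 48 h yeast culture at 30 C with compound. Values normalized between DMSO and an equimolar ferric chloride plus clioquinol control.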
FUS suppressor: qHTS for Suppressors of FUS Proteinopathy: Primary screen using FUS-linked yeast assay; Potency, µM (top dose mostly 76.6 µM), most hits filed as activators; S. cerevisiae FUS-expressing, growth rescue, OD600, 24 h; AID 1347120, 2019; 390,000 compounds, 0.24% hits;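 further: plate controls were DMSO vehicle for no effect and reference control for full effect; nearly all actives have a fitted effect of over 55% in size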
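Steps: raffinose overnight preculture; dilution to OD 0.005 in 2% galactose minimal medium; compound addition (concentration series); 24hr at 30C, 99% humidity; absorbance read at 600 nm.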
ERG-DNA inh: qHTS for Small Molecule Inhibitors of the ERG Ets/DNA interaction. Transcriptional regulator ERG (Homo sapiens), P11308. fluorescence polarization, His-ERG Ets domain / labelled DNA. Potency, µM (doses to about 76.9 µM), without a hit: at the top dose FP activity, negative = inhibition, hits mostly inhibitors. 370,000 compounds, 0.028% hits; active means well fitted inhibition curve with a large enough effect in the polarisation, with a control signal flat; inconclusive means small, poorly fitted or top-dose-only effect, or effect the other way, or a change in a side signal; inactive means no such curve, though single readings can be large or run the other way; the % refers to the polarisation;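 further: polarization taken with two DNA probes labelled with fluorescein and Texas red; % of control where 0% means no effect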
Target sequence (P11308 whole entry, looked up, the tested form may be a part): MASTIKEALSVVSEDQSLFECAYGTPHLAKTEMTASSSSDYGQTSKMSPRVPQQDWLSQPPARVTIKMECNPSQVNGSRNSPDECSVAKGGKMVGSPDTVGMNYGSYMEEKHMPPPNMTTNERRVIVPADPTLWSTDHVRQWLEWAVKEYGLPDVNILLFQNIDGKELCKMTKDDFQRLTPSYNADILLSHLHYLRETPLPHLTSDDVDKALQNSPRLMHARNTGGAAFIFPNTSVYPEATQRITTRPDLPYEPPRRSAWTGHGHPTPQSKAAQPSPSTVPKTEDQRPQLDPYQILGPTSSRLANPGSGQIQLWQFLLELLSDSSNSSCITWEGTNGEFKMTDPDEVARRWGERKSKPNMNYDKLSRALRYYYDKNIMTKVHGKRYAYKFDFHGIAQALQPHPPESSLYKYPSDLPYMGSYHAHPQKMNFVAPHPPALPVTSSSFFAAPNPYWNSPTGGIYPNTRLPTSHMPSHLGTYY
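His-tagged ERG Ets domain (1 uM in the protein solution; 300mM KCl, 50mM Tris-HCl, 1mM EDTA, 1mM DTT, pH 7.5) received compound, then a probe mix of 5 nM fluorescein-DNA and 100nM Texas-615-DNA. Fluorescence polarization was read for both dyes.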
TDP43 rescue: qHTS of TDP-43 Inhibitors; 410,000 compounds, 1.8% hits; TDP-43 expressing yeast growth rescue, BacTiter-Glo, 24 h; Potency, µM (doses to about 46.1 µM), for the others: at the top dose growth rescue (activation), actives largely listed as activators; further: % of control where 0% means no effect; nearly all actives have a fitted effect of over 50% in size
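Yeast cells expressing TDP-43 under galactose induction are exposed to compounds for 24 hr at 30 deg C. BacTiter-Glo luminescence measures growth, so protective compounds score as activators.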
Numbers without * were called inactive; i = inactive; ? = inconclusive; . = not tested or not shown; [ ] = remark or other dose. Rows were chosen to be rich in hits. Some 2.2% of all compounds tested hit in one or more screens of this group. Unless noted, the call rests on the fitted dose curve; in most records, active means well fitted curve in the direction sought with a large enough effect; inconclusive means small, poorly fitted or top-dose-only effect, or another doubt; inactive means no such curve, though single readings can be large; an effect the other way counts as inactive or inconclusive. Potency means the concentration at half of the fitted maximal effect.

SMILES	Mito fusion act	aSyn yeast inh	Abeta rescue	FUS suppressor	ERG-DNA inh	TDP43 rescue
Cc1cc(N(C)C)ccc1N=Nc1ccc(N)cc1	.	-16.3%	i	i	19.2%	12.6µM*
c1ccc(-c2ccc(C(c3ccccc3)n3ccnc3)cc2)cc1 (stereo unspecified)	14.1µM*	?	i	i	1.7%	6.31µM*
COc1ccc(CCNC(=O)c2cnc3sc(N4CCCCCC4)nn3c2=O)cc1	.	.	i	i	-2.2%	?
O=[N+]([O-])c1ccc(NCCO)c2ncccc12	-3.9%	1.2%	i	i	-1.4%	27.0%
COc1ccccc1CN1CC(C(=O)NCCN(C)CCc2ccccc2)CCC1=O (stereo unspecified)	-2.1%	11.5%	i	i	6.0%	-32.1%
CCOC(=O)C1CCCN(c2ccc([N+](=O)[O-])c3nonc23)C1 (stereo unspecified)	-1.0%	4.1%	i	i	3.16µM*	-11.6%
c1ccc(C(c2ccccc2)c2cccnc2)cc1	.	?	i	?	-3.2%	-3.5%
Cc1ccccc1-n1nc(C)c2c1NC(=O)CSC2c1ccccc1C(F)(F)F (stereo unspecified)	.	.	i	i	-2.7%	35.5µM*
Cc1ccc(S(=O)(=O)Nc2ccc3ncccc3c2[N+](=O)[O-])cc1	.	-33.1%	i	.	-1.5%	3.55µM*
C/C1=C\[C@@H](C)C/C=C/[C@H]2[C@@H]3O[C@]3(C)[C@@H](C)[C@H]3[C@H](Cc4c[nH]c5ccccc45)NC(=O)[C@]32C(=O)/C=C/C(=O)[C@@H]1O	-18.8%	22.1%	i	?	-6.5%	11.2µM*
Cc1cccc(OCCn2cccc2/C=C2/C(=O)NC(=O)N(Cc3ccco3)C2=O)c1	-8.8%	3.9%	i	i	29.5%	0.8%
CCOc1ccc(-c2nc(CSCC(=O)NCCc3ccc(OCC)c(OCC)c3)c(C)o2)cc1	.	.	i	i	4.5%	?
Nc1ccc(N=Nc2ccccc2)cc1	-3.6%	-1.2%	i	i	-5.5%	-15.0%[0.397 µM]
O=C(O)C(F)(F)S(=O)(=O)O	3.16µM*	7.1%	i	i	2.6%	3.3%
CC(C)OC(=O)c1c(N)n(CC2CCCO2)c2nc3ccccc3nc12 (stereo unspecified)	-10.7%	-1.4%	i	i	-14.5%	-10.3%
COc1ccccc1NC(=O)Oc1cccc(OC(=O)c2ccccc2)c1	-10.0%	0.8%	i	i	7.6%	?
COC1C(C)OC(OC2CC(C)(O)Cc3cc4c(c(O)c32)C(=O)c2c(O)cc3c(c2C4=O)OC2OC3(C)C(O)C(N(C)C)C2O)C(OC)C1(C)OC (stereo unspecified)	.	?	i	.	7.08µM*	22.4µM*
CC(=O)NCC(N)C(=O)c1ccc(C)cc1 (stereo unspecified)	.	0.7%	.	.	.	.
Cc1ccc(NC(=O)C2CCN(C(=O)c3cnn(-c4ccccc4)c3-n3cccc3)CC2)cc1Cl	.	.	i	i	-2.3%	35.5µM*
CCC(=NCCCn1ccnc1)c1c(O)n(-c2ccccc2)c(=O)[nH]c1=O	1.9%	-0.3%	i	i	5.5%	-1.7%
NC(=O)CI	-37.2%	0.6%	.	.	.	.
CC1CCCN(c2ccc(C(=O)N3CCC4(CC3)OCCO4)cc2[N+](=O)[O-])C1 (stereo unspecified)	0.9%	16.5%	i	i	26.4%	?
CC(=O)OCC1=C(C(=O)O)N2C(=O)[C@@H](NC(=O)CCC[C@@H](N)C(=O)O)[C@H]2SC1	4.1%	-6.7%	.	.	.	.
CCC(=NCCCn1ccnc1)c1c(O)n(Cc2ccccc2)c(=O)[nH]c1=O	2.0%	-2.1%	i	i	5.7%	31.6µM*
CCC1=Nc2cc(C(=O)N3CCC4(CC3)OCCO4)ccc2Sc2ccc(Br)cc21	17.8µM*	3.6%	i	i	7.5%	13.2%
SMILES	Mito fusion act	aSyn yeast inh	Abeta rescue	FUS suppressor	ERG-DNA inh	TDP43 rescue
Oc1ccccc1-[n+]1c(-c2ccccc2)cc(-c2ccccc2)c(O)c1-c1ccccc1	11.2µM*	3.5%	i	?	6.3%	5.0%
O=C(O)C1(Br)CC12c1ccccc1-c1ccccc12 (stereo unspecified)	.	-0.8%	i	.	6.2%	12.6µM*
COC(=O)C1=C(c2cccc3c2S(=O)(=O)c2ccccc2-3)C[C@@H]2CC[C@H]1N2C(=O)N1CCc2cc(OC)c(OC)cc2C1	-12.2%	-0.1%	i	20µM*	2.6%	?
Cc1ccccc1-c1ccc2n1Cc1cnnn1-c1ccccc1-2	.	5.0%	i	i	15.3%	12.6µM*
Cc1ccc(/C=C2\C(=O)NC(=S)N(c3ccc(F)cc3)C2=O)o1	-2.0%	-0.4%	i	i	26.1%	11.2µM*
Cc1csc2nc(COC(=O)c3ccccc3NC(=O)c3ccc(F)cc3)cc(=O)n12	.	.	i	i	3.3%	?
Nc1c(C(=O)OC2CCCCC2)c2nc3ccccc3nc2n1CC1CCCO1 (stereo unspecified)	16.9%	2.5%	i	i	0.8%	28.2µM*
O=C(NCc1ccc2c(c1)CCN2C(=O)c1ccccc1)Nc1cccc(C(F)(F)F)c1	.	.	i	i	4.5%	-32.2%
Oc1ccc(-[n+]2c(-c3ccccc3)cc(-c3ccccc3)cc2-c2ccccc2)cc1	10.0%	-8.2%	i	i	-8.1%	-4.9%
CCOC(=O)C(NC(=O)C(Cc1ccc(N(CCCl)CCCl)cc1)NC(C)=O)C(C)C (stereo unspecified)	3.98µM*	4.3%	i	i	-15.5%	12.0%
O=C(Cn1c(=O)oc2ccccc21)NCCc1ccccc1	-45.3%	3.6%	i	i	5.4%	22.8%
Cc1cccc(OCCn2c(=O)oc3ccc(C)cc32)c1	18.7%	1.1%	i	i	-3.6%	14.1µM*
CCn1nc(/C=C/c2ccccc2)nc2c(=O)n(C)c(=O)nc1-2	-1.5%	-92.4%	i	i	6.8%	3.16µM*
CCOC(=O)CNC(=O)CNC(=O)C(Cc1ccc(N(CCCl)CCCl)cc1)NC(C)=O (stereo unspecified)	-1.9%	0.4%	i	i	-3.0%	21.7%
COc1ccc(Br)cc1C1SCC(=O)Nc2c1c(C)nn2-c1ccccc1C (stereo unspecified)	.	.	i	i	-9.4%	4.8%
